Laboratory results reported in PubChem BioAssay (NCATS).
Records with an inconclusive call do not appear. Calls of active or inactive are those of the source. Calls follow the shape of the dose curve; as a rule, active = well fitted inhibition curve with a large enough effect; inconclusive = small, poorly fitted or top-dose-only effect; inactive = flat fitted curve, though single readings scatter.

What was measured:
Test in all cases: qHTS profiling for inhibitors of Plasmodium falciparum proliferation (AID 504749); also: nearly all actives have a fitted effect of over 60% in size
Details in all cases: P. falciparum in erythrocytes, SYBR Green DNA, 72 h; series mostly up to 28.7 µM
CP269 = tested on: CP269
In short: (§1)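 Parasite proliferation within erythrocytes, 72 h exposure. Endpoint: SYBR Green I fluorescence after overnight lysis at room temperature. Controls: 0.29 uM artemisinin, DMSO.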

CP286 = tested on: CP286
In short: as §1

CP291 = tested on: CP291
In short: as §1

CP297 = tested on: CP297
In short: as §1

CP305 = tested on: CP305
In short: as §1

CP315 = tested on: CP315
In short: as §1

CP325 = tested on: CP325
In short: as §1

CP329 = tested on: CP329
In short: as §1

CP335 = tested on: CP335
In short: as §1

DFO2036 = tested on: DFO2036
In short: as §1

DIV14 = tested on: DIV14
In short: as §1

DIV17 = tested on: DIV17
In short: as §1

DIV30 = tested on: DIV30
In short: as §1

Dd2 = tested on: Dd2
In short: as §1

ECU = tested on: ECU
In short: as §1

FAB9 = tested on: FAB9
In short: as §1

GB4 = tested on: GB4
In short: as §1

HB3 = tested on: HB3
In short: as §1

ICS = tested on: ICS
In short: as §1

JCK = tested on: JCK
In short: as §1

Measured: Potency
Potency is read from the fitted curve at half-maximal effect.

Cc1ccc(N(CC2=NCCN2)c2cccc(O)c2)cc1
inactive: CP269 | CP286 | CP291 | CP297 | CP305 | CP315 | CP325 | CP329 | CP335 | DFO2036 | DIV14 | DIV17 | DIV30 | Dd2 | ECU | FAB9 | GB4 | HB3 | ICS | JCK

Nc1nc2c(ncn2COCCO)c(=O)[nH]1
inactive: CP269 | CP286 | CP291 | CP297 | CP305 | CP315 | CP325 | CP329 | CP335 | DFO2036 | DIV14 | DIV17 | DIV30 | Dd2 | ECU | FAB9 | GB4 | HB3 | ICS | JCK

NCCCC(N)(C(=O)O)C(F)F (stereo unspecified)
inactive: CP269 | CP286 | CP291 | CP297 | CP305 | CP315 | CP325 | CP329 | CP335 | DFO2036 | DIV14 | DIV17 | DIV30 | Dd2 | ECU | FAB9 | GB4 | HB3 | ICS | JCK

CCc1ccc(CCOc2ccc(CC3SC(=O)NC3=O)cc2)nc1 (stereo unspecified)
inactive: CP269 | CP286 | CP291 | CP297 | CP305 | CP315 | CP325 | CP329 | CP335 | DFO2036 | DIV14 | DIV17 | DIV30 | Dd2 | ECU | FAB9 | GB4 | HB3 | ICS | JCK

O=c1[nH]cnc2[nH]ncc12
inactive: CP269 | CP286 | CP291 | CP297 | CP305 | CP315 | CP325 | CP329 | CP335 | DFO2036 | DIV14 | DIV17 | DIV30 | Dd2 | ECU | FAB9 | GB4 | HB3 | ICS | JCK

NNCCc1ccccc1
inactive: CP269 | CP286 | CP291 | CP297 | CP305 | CP315 | CP325 | CP329 | CP335 | DFO2036 | DIV14 | DIV17 | DIV30 | Dd2 | ECU | FAB9 | GB4 | HB3 | JCK

Cc1oncc1C(=O)Nc1ccc(C(F)(F)F)cc1
active: ICS 3.16 µM
inactive: CP269 | CP286 | CP291 | CP297 | CP305 | CP315 | CP325 | CP329 | CP335 | DFO2036 | DIV14 | DIV30 | Dd2 | ECU | FAB9 | JCK

NCCc1ccc(O)c(O)c1
inactive: CP269 | CP286 | CP291 | CP297 | CP305 | CP315 | CP325 | CP329 | CP335 | DFO2036 | DIV14 | DIV17 | DIV30 | Dd2 | ECU | FAB9 | GB4 | HB3 | ICS | JCK

N#Cc1ccc(C(c2ccc(C#N)cc2)n2cncn2)cc1
inactive: CP269 | CP286 | CP291 | CP297 | CP305 | CP315 | CP325 | CP329 | CP335 | DFO2036 | DIV14 | DIV17 | DIV30 | Dd2 | ECU | FAB9 | GB4 | HB3 | ICS | JCK

O=c1n(CCCN2CCN(c3cccc(Cl)c3)CC2)nc2ccccn12
inactive: CP269 | CP286 | CP291 | CP297 | CP305 | CP315 | CP325 | CP329 | CP335 | DFO2036 | DIV14 | DIV17 | DIV30 | Dd2 | ECU | FAB9 | GB4 | HB3 | ICS | JCK
